# Data reported in the supplement of paper PMC3545927.
# This is one part of the list. The true hit rate is not given.
# Biological target: furin, P09958
# Assay: furin cleavage Z-score vs untreated control; higher = more cleavage, active = 3.5 or more, inactive = 1 or less, 8 variable residues between constant flanks
# In short: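 The cleavage Z-score is the log read count relative to furin-free reactions, lowess-adjusted and scaled by median absolute deviation. Counts came from sequencing DNA released from bead-bound 8-mer peptide–cDNA fusions after digestion with purified furin for 7.5, 15 or 30 min.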
# 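Note: purified furin at 1:10 enzyme:substrate in 50 mM HEPES pH 7.5.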
# Chain of furin, P09958 (P09958 whole entry): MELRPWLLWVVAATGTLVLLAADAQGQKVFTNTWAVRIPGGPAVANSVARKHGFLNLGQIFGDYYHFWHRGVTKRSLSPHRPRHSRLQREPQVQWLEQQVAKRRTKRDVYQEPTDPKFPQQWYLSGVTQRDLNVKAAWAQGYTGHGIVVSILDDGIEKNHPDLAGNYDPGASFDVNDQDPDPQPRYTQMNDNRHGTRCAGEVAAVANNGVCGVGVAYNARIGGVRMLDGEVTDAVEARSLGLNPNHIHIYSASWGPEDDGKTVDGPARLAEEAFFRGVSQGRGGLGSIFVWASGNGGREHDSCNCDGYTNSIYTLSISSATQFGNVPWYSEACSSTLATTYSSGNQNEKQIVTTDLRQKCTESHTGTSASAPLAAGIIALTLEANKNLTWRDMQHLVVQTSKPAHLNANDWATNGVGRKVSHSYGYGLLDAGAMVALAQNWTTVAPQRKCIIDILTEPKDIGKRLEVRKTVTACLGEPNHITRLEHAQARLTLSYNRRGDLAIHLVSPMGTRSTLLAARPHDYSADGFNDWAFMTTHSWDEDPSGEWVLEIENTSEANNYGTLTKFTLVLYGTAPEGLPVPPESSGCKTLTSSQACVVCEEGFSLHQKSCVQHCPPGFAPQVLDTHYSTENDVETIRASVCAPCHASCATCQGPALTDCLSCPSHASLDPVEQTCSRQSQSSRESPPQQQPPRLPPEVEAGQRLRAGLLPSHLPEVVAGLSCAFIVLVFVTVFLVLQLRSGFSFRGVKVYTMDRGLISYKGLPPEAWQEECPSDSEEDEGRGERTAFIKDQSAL
Sequence,furin cleavage Z-score (7.5 min),furin cleavage Z-score (15 min),furin cleavage Z-score (30 min)
CATDVVCCSMAGNASASA [HC2118],1.2,0.0514 (inactive),-0.681 (inactive)
CAFIPVENLEAGNASASA [HC758],-2.14 (inactive),-0.887 (inactive),-1.28 (inactive)
CAMEECSVHLAGNASASA [HC1730],-0.159 (inactive),-0.406 (inactive),0.608 (inactive)
CAEPLRKKKKAGNASASA [FS-1320],-0.899 (inactive),-0.615 (inactive),-0.879 (inactive)
CAEPHRRRRKAGNASASA [FS-415],4.43 (active),5.99 (active),6.78 (active)
CAMDYRGRRKAGNASASA [FS-1544],-0.964 (inactive),-0.642 (inactive),0.39 (inactive)
CARQGRSGQKAGNASASA [FS-2063],-0.381 (inactive),0.885 (inactive),-0.813 (inactive)
CACRRRRRRKAGNASASA [FS-583],7.53 (active),8.14 (active),6.13 (active)
CARRRRKQRKAGNASASA [FS-2791],2.34,4.43 (active),4.61 (active)
CAEPRRSRRKAGNASASA [FS-23],3.35,6.04 (active),5.36 (active)
CAVYHGAGTRAGNASASA [HC701],-1.21 (inactive),-0.779 (inactive),-0.813 (inactive)
CALLMCAVHPAGNASASA [HC598],-0.584 (inactive),-1.05 (inactive),-0.438 (inactive)
CALERRSVYTAGNASASA [FS-1986],-0.7 (inactive),0.537 (inactive),-0.997 (inactive)
CAKTPCSGSWAGNASASA [HC1834],-1.42 (inactive),-1.89 (inactive),-1.1 (inactive)
CAQREVPCHRAGNASASA [HC2442],1.83,1.74,0.0102 (inactive)
CALMRRRRRKAGNASASA [FS-1599],8.11 (active),10.6 (active),8.59 (active)
CAWTVYHGAGAGNASASA [HC700],-0.0993 (inactive),1.58,1.31

Sequence,furin cleavage Z-score (7.5 min),furin cleavage Z-score (15 min),furin cleavage Z-score (30 min)
CAIKKRSLRSAGNASASA [FS-1345],6.68 (active),5.55 (active),5.16 (active)
CASTPCSAHSAGNASASA [HC2577],-0.571 (inactive),0.484 (inactive),1.4
CASTVRSLRSAGNASASA [FS-566],2.72,4.24 (active),4.81 (active)
CARRRKSASDAGNASASA [FS-2074],-0.354 (inactive),-0.175 (inactive),0.845 (inactive)
CAEVPCHRPIAGNASASA [HC2404],0.502 (inactive),-0.467 (inactive),1.19
CAVVCCSQSYAGNASASA [HC2062],1.31,2.95,0.942 (inactive)
CARTHRSKRSAGNASASA [FS-957],11.6 (active),11.5 (active),8.26 (active)
CALSHRSKRSAGNASASA [FS-1031],12.7 (active),12.6 (active),11.4 (active)
CARRRRDHHMAGNASASA [FS-1838],7.82 (active),8.82 (active),7.36 (active)
CARRRRDLGGAGNASASA [FS-1866],3.6 (active),2.23,1.75
CARRRRDTHFAGNASASA [FS-2785],8.52 (active),11.4 (active),10.2 (active)
CARRRRDLQAAGNASASA [FS-2075],8.41 (active),10.5 (active),8.73 (active)
CARRRKDDYAAGNASASA [FS-2073],0.651 (inactive),0.661 (inactive),-1.05 (inactive)
CARHRRILQAAGNASASA [FS-2025],-0.809 (inactive),0.0867 (inactive),-0.324 (inactive)
CARRRRRPGGAGNASASA [FS-3065],-0.191 (inactive),-1.18 (inactive),-0.53 (inactive)
CARRRGDSRGAGNASASA [HC732],-0.828 (inactive),-0.656 (inactive),-0.847 (inactive)
